Values after ≈ are worked out from the molar mass of the structure shown. Hit rate of the full screen: of about 1,100 compounds, about 170 (15%) were called active. No rule for the calls is given here. A selection follows.

Results on 68 molecules are retold here after PubChem BioAssay AID1332 (Southern Research Institute, 2008).

This test is described as follows: Mycobacterium tuberculosis H37Rv growth inhibition, confirmatory dose response, cytotoxicity (AID 1332).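 As to CC50: Vero cells exposed to compounds for 72 hours.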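 As to IC50: bacteria incubated 7 days before adding Alamar blue readout reagent.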 The note with it: M. tuberculosis H37Rv growth inhibition; CC50: measured here: Vero cell cytotoxicity; IC50: measured here: IC50 H37Rv replicates.
Usually IC50 stands for the point on the concentration scale where inhibition reaches its midpoint. With `CN1CCC(=C2c3ccccc3CC(=O)c3sccc32)CC1`, the IC50 was above 20 µg/mL and the molecule was called inactive.

Regarding `CCC[C@@H]1C[C@@H](C(=O)N[C@@H](C2O[C@H](SC)[C@H](O)[C@@H](O)[C@H]2O)[C@H](C)Cl)N(C)C1` (stereo partly drawn), the 50% inhibitory concentration (IC50) came to 0.395 µg/mL (≈ 0.929 µM) and the call was active.

`CCC[C@@H]1C[C@@H](C(=O)N[C@@H]([C@H]2O[C@H](SC)[C@H](O)[C@@H](O)[C@@H]2O)[C@@H](C)O)N(C)C1`: the IC50 is 11.6 µg/mL (≈ 28.5 µM) and the result was active.

For `C[C@]12C=CC(=O)C=C1CC[C@@H]1[C@@H]2[C@@H](O)C[C@@]2(C)[C@H]1CC[C@]2(O)C(=O)CO`, the IC50 is above 20 µg/mL and the result was inactive.

Regarding `COc1cc(-c2ccc(N=Nc3ccc4c(S(=O)(=O)O)cc(S(=O)(=O)O)c(N)c4c3O)c(OC)c2)ccc1N=Nc1ccc2c(S(=O)(=O)O)cc(S(=O)(=O)O)c(N)c2c1O`, the half-maximal inhibitory concentration (IC50) is above 20 µg/mL and the molecule was called inactive.

Take `CN(C)[C@@H]1C(=O)C(C(N)=O)=C(O)[C@@]2(O)C(=O)C3=C(O)c4c(O)cccc4[C@@](C)(O)[C@H]3[C@H](O)[C@@H]12`: the IC50 is above 20 µg/mL and the call was inactive.

For `CNCCC(Oc1ccccc1OC)c1ccccc1` (stereo not drawn), the concentration for half-maximal inhibition (IC50) is above 20 µg/mL and the molecule was classed as inactive.

`NCc1ccccc1CC(=O)N[C@@H]1C(=O)N2C(C(=O)O)=C(CSc3nnnn3CC(=O)O)CS[C@H]12`: the IC50 stood at 13.8 µg/mL (≈ 26.6 µM) and the molecule was called active.

`C[N+]1(C)CCC[C@H]1C(=O)[O-]`: the IC50 is above 20 µg/mL and the call was inactive.

As to `CN1CCCCC1CCN1c2ccccc2Sc2ccc(S(C)=O)cc21` (stereo not drawn), the concentration for half-maximal inhibition (IC50) is above 20 µg/mL and the result was inactive.

In the case of `O=C1C(CCS(=O)c2ccccc2)C(=O)N(c2ccccc2)N1c1ccccc1` (stereo not drawn), the IC50 was above 20 µg/mL and the call was inactive.

Turning to `CN(C)CCOC(c1ccc(Cl)cc1)c1ccccn1` (stereo not drawn), the IC50 was above 20 µg/mL and the molecule was classed as inactive.

Consider `COc1cc(N)c(Cl)cc1C(=O)NC1CCN(Cc2ccccc2)CC1`, for which the 50% inhibitory concentration (IC50) is above 20 µg/mL and the molecule was called inactive.

With `NC(N)=NS(=O)(=O)c1ccc(N)cc1`, the IC50 was above 20 µg/mL and the molecule was called inactive.

Regarding `COc1cc(N)c(Cl)cc1C(=O)N[C@H]1CCN(CCCOc2ccc(F)cc2)C[C@H]1OC`, the half-maximal inhibitory concentration (IC50) is 9.3 µg/mL (≈ 20 µM) and the molecule was called active.

For `NC(N)=NCC1COC2(CCCCC2)O1` (stereo not drawn), the IC50 was above 20 µg/mL and the outcome was inactive.

In the case of `NC(N)=NC(N)=NCCc1ccccc1`, the IC50 was above 20 µg/mL and the result was inactive.

`c1ccc(CNc2ncnc3nc[nH]c23)cc1`: the IC50 was above 20 µg/mL and the outcome was inactive.

Turning to `Cc1cc2c(cc1S(N)(=O)=O)S(=O)(=O)CCC2`, the half-maximal inhibitory concentration (IC50) is above 20 µg/mL and the outcome was inactive.

The CC50 is the concentration giving 50% cytotoxicity. The low end stands for greater toxicity to the cells, the high end for lower toxicity to the cells. As for `COc1cc(/C=C/C(=O)N2CCC=CC2=O)cc(OC)c1OC`, the CC50 was 1.53 µg/mL (≈ 4.82 µM), the IC50 was found to be 11.4 µg/mL (≈ 36.1 µM) and the molecule was called active.

Consider `Cn1c(-c2ccc3c(c2)OCO3)cc(=O)c2ccccc21`, for which the IC50 was above 20 µg/mL and the call was inactive.

On to `O[C@@H]1[C@@H](O)C=C2CCN3Cc4cc5c(cc4[C@H]1C23)OCO5` (stereo partly drawn), for which the cytotoxic concentration (CC50) was found to be 0.806 µg/mL (≈ 2.81 µM), the IC50 is above 20 µg/mL and the molecule was called inactive.

Consider `O=C(OCC(O)CO)c1ccccc1Nc1ccnc2cc(Cl)ccc12` (stereo not drawn), for which the IC50 was above 20 µg/mL and the outcome was inactive.

For the molecule `C=C(C)[C@@H]1CC[C@]2(CO)CC[C@]3(C)[C@H](CC[C@@H]4[C@@]5(C)CC[C@H](O)C(C)(C)[C@@H]5CC[C@]43C)[C@@H]12`, the CC50 is above 6 µg/mL, the IC50 is above 20 µg/mL and the molecule was classed as inactive.

Regarding `CC1=CC(=O)C2=C(C)C[C@H](O)[C@@H]3[C@H](OC(=O)[C@H]3C)[C@@H]12`, the half-maximal inhibitory concentration (IC50) is above 20 µg/mL and the molecule was classed as inactive.

Consider `CC(N)CCCC(C)(C)O` (stereo not drawn), for which the concentration for half-maximal inhibition (IC50) was above 20 µg/mL and the molecule was called inactive.

On to `C[C@@H]1NC(=O)NC1=O`, for which the IC50 was above 20 µg/mL and the molecule was called inactive.

Consider `CC(C)(C)NC[C@H](O)COc1cccc2c1CCCC2=O`, for which the IC50 was above 20 µg/mL and the result was inactive.

`CC(C)(C)CC(C)(C)c1ccc(OCCOCC[N+](C)(C)Cc2ccccc2)cc1`: the half-inhibitory concentration (IC50) was 8 µg/mL and the molecule was classed as active.

On to `C=C1c2c(Cl)ccc(O)c2C(O)=C2C(=O)[C@]3(O)C(O)=C(C(N)=O)C(=O)[C@@H](N(C)C)[C@@H]3[C@@H](O)C12` (stereo partly drawn), for which the CC50 is above 6 µg/mL, the IC50 worked out at 3.86 µg/mL (≈ 8.1 µM) and the outcome was active.

Regarding `CN(Cc1cnc2nc(N)nc(N)c2n1)c1ccc(C(=O)NC(CCC(=O)O)C(=O)O)cc1` (stereo not drawn), the CC50 was found to be 0.048 µg/mL (≈ 0.106 µM), the concentration for half-maximal inhibition (IC50) is above 20 µg/mL and the molecule was classed as inactive.

Take `C=C1[C@@H](O)[C@]23C[C@@H]1[C@@H](O)C[C@H]2[C@@]12C4[C@@H]3C[C@@H]1[C@@](C)(CC[C@@H]2O)CN4CC`: the IC50 was above 20 µg/mL and the molecule was classed as inactive.

Consider `Cc1n[nH]c(=O)[nH]c1=O`, for which the half-maximal inhibitory concentration (IC50) is above 20 µg/mL and the outcome was inactive.

As for `CCC1NC(=O)c2cc(S(N)(=O)=O)c(Cl)cc2N1` (stereo not drawn), the IC50 was above 20 µg/mL and the molecule was called inactive.

On to `C[C@H]1c2cccc(O)c2C(O)=C2C(=O)C3(O)C(O)=C(C(N)=O)C(=O)[C@@H](N(C)C)[C@@H]3[C@@H](O)[C@@H]21` (stereo partly drawn), for which the IC50 turned out to be 2.44 µg/mL (≈ 5.49 µM) and the call was active.

Regarding `Cn1cc[nH]c1=S`, the half-inhibitory concentration (IC50) was above 20 µg/mL and the molecule was called inactive.

For `CCCC(=O)Nc1ccc(OCC(O)CNC(C)C)c(C(C)=O)c1` (stereo not drawn), the IC50 was above 20 µg/mL and the outcome was inactive.

On to `CCCOc1cc(N)ccc1C(=O)OCCN(CC)CC`, for which the IC50 was above 20 µg/mL and the molecule was classed as inactive.

On to `CC(=O)N[C@@H](CC(=O)O)C(=O)O`, for which the IC50 was above 20 µg/mL and the result was inactive.

Take `CN1CCC[C@@H]1CCO[C@](C)(c1ccccc1)c1ccc(Cl)cc1`: the half-maximal cytotoxic concentration (CC50) was above 6 µg/mL, the IC50 amounted to 10.9 µg/mL (≈ 31.7 µM) and the call was active.

In the case of `CC1CCc2cc(F)cc3c(=O)c(C(=O)O)cn1c23` (stereo not drawn), the IC50 turned out to be 9.83 µg/mL (≈ 37.6 µM) and the molecule was classed as active.

Take `C[C@H](N)[C@H](O)c1cccc(O)c1`: the concentration for half-maximal inhibition (IC50) is above 20 µg/mL and the molecule was called inactive.

Regarding `O=c1cc(-c2ccc(O)cc2)oc2c(C3O[C@H](CO)[C@@H](O)[C@H](O)[C@H]3O)c(O)cc(O)c12` (stereo partly drawn), the IC50 is above 20 µg/mL and the molecule was called inactive.

On to `C[C@@H]1O[C@@H](O[C@H]2[C@H](Oc3cc(O)c4c(c3)O[C@H](c3ccc(O)cc3)CC4=O)O[C@H](CO)[C@@H](O)[C@@H]2O)[C@H](O)[C@H](O)[C@H]1O`, for which the IC50 is above 20 µg/mL and the molecule was called inactive.

Consider `CN(C)[C@@H]1C(=O)C(C(N)=O)=C(O)[C@@]2(O)C(=O)C3=C(O)c4c(O)ccc(Cl)c4[C@@](C)(O)C3C[C@@H]12` (stereo partly drawn), for which the concentration for half-maximal inhibition (IC50) worked out at 13.2 µg/mL (≈ 27.5 µM) and the molecule was classed as active.

As to `Cn1nnnc1SCC1=C(C(=O)O)N2C(=O)[C@@H](NC(=O)[C@H](O)c3ccccc3)[C@H]2SC1`, the half-maximal inhibitory concentration (IC50) was above 20 µg/mL and the outcome was inactive.

For `NC[C@@H]1O[C@H](O[C@H]2[C@@H](O)[C@H](O[C@@H]3[C@@H](O)[C@H](N)C[C@H](N)[C@H]3O[C@H]3O[C@H](CN)[C@@H](O)[C@H](O)[C@H]3N)O[C@@H]2CO)[C@H](N)[C@@H](O)[C@@H]1O`, the IC50 was above 20 µg/mL and the outcome was inactive.

In the case of `C#C[C@]1(OC(C)=O)CC[C@H]2[C@@H]3CCC4=C[C@@H](OC(C)=O)CC[C@@H]4[C@H]3CC[C@@]21C`, the IC50 was above 20 µg/mL and the molecule was classed as inactive.

On to `CCOC(=O)Nc1ccc2c(c1)N(C(=O)CCN1CCOCC1)c1ccccc1S2`, for which the half-maximal inhibitory concentration (IC50) is above 20 µg/mL and the result was inactive.

Regarding `CNCCC(Oc1ccc(C(F)(F)F)cc1)c1ccccc1` (stereo not drawn), the cytotoxic concentration (CC50) is above 6 µg/mL, the IC50 stood at 9.88 µg/mL (≈ 32 µM) and the result was active.

On to `NCc1ccc(S(N)(=O)=O)cc1`, for which the IC50 was above 20 µg/mL and the molecule was classed as inactive.

For `C=C1c2cccc(O)c2C(O)=C2C(=O)[C@]3(O)C(O)=C(C(N)=O)C(=O)[C@@H](N(C)C)[C@@H]3[C@@H](O)[C@H]12`, the IC50 is above 17.9 µg/mL and the molecule was called active.

In the case of `O=C(O)[C@@H]1[C@H]2C[C@H]3c4[nH]c5ccccc5c4CCN3C[C@@H]2CC[C@@H]1O`, the half-maximal inhibitory concentration (IC50) was above 20 µg/mL and the molecule was classed as inactive.

On to `C[C@]12CC[C@@H]3c4ccc(O)cc4CC[C@H]3[C@@H]1C[C@@H](O)[C@@H]2O`, for which the half-inhibitory concentration (IC50) is above 20 µg/mL and the call was inactive.

On to `CCn1cc(C(=O)O)c(=O)c2cc3c(cc21)OCO3`, for which the IC50 was above 20 µg/mL and the molecule was classed as inactive.

Consider `CCC(=O)OC1(C(=O)CCl)[C@@H](C)C[C@H]2[C@@H]3CCC4=CC(=O)C=C[C@]4(C)[C@@]3(F)[C@@H](O)C[C@@]21C` (stereo partly drawn), for which the IC50 is above 20 µg/mL and the call was inactive.

Regarding `O=C1N=C(O)CN1/N=C/c1ccc(-c2ccc([N+](=O)[O-])cc2)o1`, the 50% inhibitory concentration (IC50) is above 20 µg/mL and the call was inactive.

As to `CC(=O)N=c1sc(S(N)(=O)=O)nn1C`, the half-inhibitory concentration (IC50) is above 20 µg/mL and the call was inactive.

As to `CN1C2CCCC1CC(=O)C2`, the IC50 is above 20 µg/mL and the molecule was called inactive.

For `CC(=O)N(CC(O)CN(C(C)=O)c1c(I)c(C(=O)NCC(O)CO)c(I)c(C(=O)NCC(O)CO)c1I)c1c(I)c(C(=O)NCC(O)CO)c(I)c(C(=O)NCC(O)CO)c1I` (stereo not drawn), the IC50 was above 20 µg/mL and the molecule was called inactive.

With `NCC1CCC(C(=O)O)CC1` (stereo not drawn), the IC50 is above 20 µg/mL and the result was inactive.

With `O=c1[nH]c(=O)n([C@H]2CC(O)[C@@H](CO)O2)cc1I` (stereo partly drawn), the concentration for half-maximal inhibition (IC50) was above 20 µg/mL and the outcome was inactive.

For the molecule `CCCCOc1ccc(OCCCN2CCOCC2)cc1`, the half-maximal inhibitory concentration (IC50) was above 20 µg/mL and the molecule was called inactive.

Consider `CNCC(O)c1ccc(OC(=O)C(C)(C)C)c(OC(=O)C(C)(C)C)c1` (stereo not drawn), for which the IC50 is above 20 µg/mL and the outcome was inactive.

For the molecule `CCc1cccc(CC)c1NC(=O)CN(CC(=O)O)CC(=O)O`, the IC50 was above 20 µg/mL and the outcome was inactive.

For `COc1ccc(C(=O)c2ccccc2)c(O)c1`, the IC50 was above 20 µg/mL and the molecule was classed as inactive.

Take `CCCc1cc(=O)[nH]c(=S)[nH]1`: the half-maximal inhibitory concentration (IC50) was above 20 µg/mL and the molecule was classed as inactive.

Turning to `C[n+]1cccc(C(=O)[O-])c1`, the IC50 is above 20 µg/mL and the molecule was classed as inactive.
